A number with no mark means an inactive call.

The target in this experiment is Homeobox protein Hox-A13 (Mus musculus) (UniProt Q62424). As to the kind of experiment: inhibitors of HoxA13-DNA binding, primary screen, biochemical, fluorescence polarization, labeled oligonucleotide (AID 1185). The conditions noted are these: 15 min, higher = more signal, called active from +8 up or from −8 down. Background: Polarisation of emitted light reports the rotation of a fluorescent probe.
Homeobox protein Hox-A13 (Mus musculus), sequence (Q62424 whole entry, looked up): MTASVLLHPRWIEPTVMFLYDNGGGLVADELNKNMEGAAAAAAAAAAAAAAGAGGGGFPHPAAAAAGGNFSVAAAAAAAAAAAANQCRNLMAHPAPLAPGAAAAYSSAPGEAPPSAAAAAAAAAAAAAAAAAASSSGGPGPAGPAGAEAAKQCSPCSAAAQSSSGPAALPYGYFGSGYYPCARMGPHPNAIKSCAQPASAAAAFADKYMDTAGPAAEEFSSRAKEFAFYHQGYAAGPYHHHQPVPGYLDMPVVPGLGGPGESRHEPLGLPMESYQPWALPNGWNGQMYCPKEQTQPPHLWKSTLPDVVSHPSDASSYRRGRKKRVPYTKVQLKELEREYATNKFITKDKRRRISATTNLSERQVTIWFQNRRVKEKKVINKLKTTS
As for `CC(C)=NOC(C)CN1CCCCc2nc(C)c(C)cc21` (stereo unspecified), the z-score was -1.28.
The same measure for `CCN1C(C)=C(C(=O)OC)[C@@H](c2ccccc2)N2C(=O)[C@](O)(C(=O)OC)CC(C(C)=O)=C12`: 0.334.
With `COC(=O)[C@H](C)NC(=O)CCC1CC(OC(=O)NCc2ccc3c(c2)OCO3)CC2(CCCC(COC(=O)NCCC(C)C)O2)O1` (stereo partly specified), the z-score was -6.3.
For `CCN(CC)CC(O)CN1CCCCc2nc(C)c(C)cc21` (stereo unspecified) the value was -1.17; for `CC(C)(C)N1C(=O)[C@H]2[C@H]3[C@H](O)[C@H](O)CC(=NNC(=O)OCc4ccccc4)[C@@H]3CC[C@H]2C1=O`, 0.408.
Regarding `CCN1C(=O)[C@H]2[C@H]3[C@H](O)[C@H](O)CC(=NOC[C@@H](O)[C@H]4O[C@@H]5OC(C)(C)O[C@@H]5[C@H]4O)[C@@H]3CC[C@H]2C1=O`, the z-score was 0.303.
Take `CO[C@@H]1COC(=O)CC=C[C@H](C)[C@H](OC)COC(=O)[C@@H]2CCCN2C(=O)CC=C[C@H]1C`: the z-score was -1.11.
Regarding `CC(CCN1CCc2nc(-c3ccccc3)c(-c3ccccc3)cc2C1)=NO[C@H](C)c1cn([C@H](CO)Cc2ccccc2)nn1`, the z-score was -5.22.
For `CCOC(=O)[C@H](CC(C)C)NC(=O)CCC1CC(OC(=O)NCCc2ccc(F)cc2)CC2(CCCC(COC(=O)NCc3cccc(C(F)(F)F)c3)O2)O1` (stereo partly specified) the value was -6.52; for `COc1ccc(COC(=O)NN=C2C[C@@H](O)[C@@H](O)[C@@H]3[C@@H]4C(=O)N(Cc5ccc6c(c5)OCO6)C(=O)[C@@H]4CC[C@H]23)cc1`, -0.118; for `COC(=O)[C@@H]1CC[C@H](C)[C@@H](c2ccc(C)cc2)N1C(=O)c1ccc(C=NOC[C@H]2O[C@H](c3ccccc3)C=C[C@@H]2Oc2ccc(OC)cc2)cc1`, -0.0628.
In the case of `CC(=O)OC[C@H]1O[C@H](CCON=C(C)C)C=C[C@@H]1OC(C)=O`, the z-score was 0.389.
In the case of `CO[C@@H]1COC(=O)[C@H](CCSC)NC(=O)CC=C[C@@H](C)COC(=O)[C@@H]2CCCN2C(=O)CC=C[C@H]1C`, the z-score was 0.213.
The same measure for `CCOC(=O)[C@H](CC(C)C)NC(=O)CCC1CC(OC(=O)NCc2ccc3c(c2)OCO3)CC2(CCCC(COC(=O)NCc3ccccc3)O2)O1` (stereo partly specified): -6.86; for `CC(CCC(=O)OC[C@H]1O[C@H](C#Cc2ccccc2)C=C[C@@H]1Oc1ccc(C)cc1)=NOC[C@@H](C)[C@H](OCc1ccccc1)C(C)C`: -0.499; for `COc1ccc(-c2cnnc(CCCn3ccnc3-c3ccccc3)n2)cc1`: -3.52.
For `COc1ccc(COC(=O)NN=C2C[C@@H](O)[C@@H](O)[C@@H]3[C@@H]4C(=O)N(C5CCCCC5)C(=O)[C@@H]4CC[C@@H]23)cc1` the value was -4.36.
As to `CCN1C(=O)[C@H]2[C@H]3[C@H](O)[C@H](O)CC(=NO[C@H](C)c4cn([C@H](CO)Cc5ccccc5)nn4)[C@@H]3CC[C@H]2C1=O`, the z-score was -2.36.
The same measure for `CO[C@@H]1COC(=O)[C@H](COCc2ccccc2)NC(=O)CC=C[C@@H](C)[C@H](OC)COC(=O)[C@@H](C)NC(=O)CC=C[C@H]1C`: -1.83.
The same measure for `O=C1[C@H]2CCn3c(=O)n(Cc4cc5c(cc4Cl)OCO5)c(=O)n3[C@H]2[C@H](O)[C@@H]2O[C@H]12`: -0.543; for `COC(=O)CC=C[C@@H](C)[C@@H](C=NOC(C)CN1CCCc2nc(C)c(C)cc21)NS(=O)(=O)c1ccc(C)cc1` (stereo partly specified): -7.74.
The same measure for `COC(=O)CC=C[C@@H](C)[C@@H](C=NOC[C@@H](O)COCc1ccco1)NS(=O)(=O)c1ccc(C)cc1`: -3.79; for `C[C@@H]1CC[C@H]2C(=O)O[C@@H](CN=[N+]=[N-])CN2[C@H]1c1ccc(Br)cc1`: -0.917.
Regarding `COC(OC)[C@@H](C)[C@H](OC)[C@@H](C)[C@H](OC)c1ccccc1`, the z-score is -0.402.
`CCOC(=O)[C@H](CC(C)C)NC(=O)CCC1CC(OC(=O)NCc2ccc3c(c2)OCO3)CC2(CCCC(COC(=O)NCCc3ccccc3OC)O2)O1` (stereo partly specified): the z-score is -3.78.
Regarding `CO[C@@H]1COC(=O)[C@@H]2CCCN2C(=O)[C@@H](C)COC(=O)CCC[C@H]1C`, the z-score is 0.694.
For `CC(C)=NO[C@@H](C)c1cn([C@H](CO)Cc2ccccc2)nn1` the value was 1.06.
For `CC1(C)O[C@H]2O[C@H]([C@H](O)CON=C3[C@H]4CCn5c(=O)n(-c6ccccc6)c(=O)n5[C@H]4[C@H](O)[C@@H]4O[C@H]34)[C@H](O)[C@H]2O1` the value was -0.437; for `COC(=O)CC=C[C@@H](C)[C@@H](C=NOC(C)CN1CCCCc2nc(C)c(C)cc21)OC` (stereo partly specified), -4.37.
For `COC(=O)CC=C[C@@H](C)[C@@H](C=NOC(C)CN1CCCCc2nc(C)c(C)cc21)NS(=O)(=O)c1ccc(C)cc1` (stereo partly specified) the value was -0.327; for `CCN1C(=O)[C@H]2[C@H]3[C@H](O)[C@H](O)CC(=NNC(=O)OCc4ccccc4)[C@@H]3CC[C@H]2C1=O`, -0.144; for `CC(C)[C@@H](OCc1ccccc1)[C@H](C)C=NO[C@H](C)c1cn([C@@H]2COC[C@H]2O)nn1`, -0.967.
Regarding `O=C1[C@H]2[C@H]3[C@H](O)[C@H](O)CC(=NO[C@@H]4O[C@H](CO)[C@@H](O)[C@H](O)[C@H]4O)[C@H]3CC[C@H]2C(=O)N1C[C@@H]1CCCO1`, the z-score was 0.594.
Consider `CC#CCOCCC=C1c2ccccc2[C@@H](OC)[C@@H]1C`, for which the z-score was -3.
For `C[C@@H]1CC[C@H]2C(=O)O[C@@H](COc3ccc(C(C)(C)C)cc3)CN2[C@H]1c1ccc(Br)cc1` the value was 0.503.
`COc1ccc(COC(=O)NN=C2C[C@@H](O)[C@@H](O)[C@@H]3[C@@H]4C(=O)N(Cc5ccccc5)C(=O)[C@@H]4CC[C@@H]23)cc1`: the z-score was 0.19.

For the origin of these results see PubChem BioAssay.
